Data: PubChem BioAssay (NCI)
This is part of a sample that, as a whole, favours compounds with a hit. Of some 79,000 tested, about 15% had one in any assay. Active and inactive are the calls of the source. Rule as the data show it: active = growth inhibition above about 70%; inactive = the rest.

Assays:
[1] = NCI Yeast Anticancer Drug Screen. Data for the rad50 strain (AID 155);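 also: 0% = growth of vehicle-only cultures of the same strain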; details: S. cerevisiae rad50 strain growth inhibition; at 50.0 µM; active compounds read high
In short: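 Inhibition values express reduced yeast growth in compound-treated cultures relative to vehicle-treated controls.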

[2] = NCI Yeast Anticancer Drug Screen. Data for the mec2-1 strain (AID 157); details: S. cerevisiae mec2-1 strain, at 50.0 µM, active compounds read high
In short: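 Compounds were applied to mec2-1 yeast cells. Their growth was then compared with that of vehicle-treated cultures to give growth inhibition.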

[3] = NCI Yeast Anticancer Drug Screen. Data for the sgs1 mgt1 strain (AID 161);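 also: 0% = growth of cultures given vehicle only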; details: S. cerevisiae sgs1 mgt1 strain, at 50.0 µM, active compounds read high
In short: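 Compounds are added to genetically altered yeast, and growth is compared with cultures given vehicle alone to give percent inhibition.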

[4] = NCI Yeast Anticancer Drug Screen. Data for the cln2 rad14 strain (AID 165);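 also: 0% = growth equal to vehicle treated cultures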; details: S. cerevisiae cln2 rad14 strain, at 50.0 µM, active compounds read high
In short: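 Strain: cln2 rad14 yeast, altered in cell cycle control and DNA damage repair. Read-out: growth inhibition vs vehicle.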

[5] = NCI Yeast Anticancer Drug Screen. Data for the bub3 strain (AID 167); details: S. cerevisiae bub3 mutant strain, at 50.0 µM, active compounds read high
In short: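 Steps: expose the mutant yeast strain to compound; grow alongside vehicle-treated cultures; measure growth; express inhibition against the vehicle cultures.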

[6] = NCI Yeast Anticancer Drug Screen. Data for the mlh1 rad18 strain (AID 175); details: S. cerevisiae mlh1 rad18 strain growth inhibition; at 50.0 µM; active compounds read high
In short: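 A repair-deficient yeast strain is exposed to test compound, and growth is scored relative to vehicle-treated controls.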

Measured: growth inhibition

CCNCCNC(=O)c1ccc(I)cc1
inactive: [1] -33.9% | [2] -7.2% | [3] -4.2% | [4] 6.65% | [5] -14.8% | [6] -10.8%

CN(CC(=O)c1ccc(Cl)cc1)Cc1cccc2ccccc12
inactive: [1] 18.2% | [2] -5.8% | [3] 51.4% | [4] 11.7% | [5] 22.9% | [6] 38.8%

COc1cc(NCCCCCNC(C)C)c2ncccc2c1OC
inactive: [1] -15.1% | [2] -9.9% | [3] -1.95% | [4] -11.3% | [5] 9.05% | [6] -3.1%

Oc1cc2ccc3c(c2cc1O)CCc1cn[nH]c1-3
inactive: [1] 7.1% | [2] 9.25% | [3] 17.5% | [4] -0.55% | [5] 15.8% | [6] 15.5%

COc1ccc(OC(=O)Nc2ccc(OC)cc2Cl)cc1
inactive: [1] 3% | [2] 5.75% | [3] 7.05% | [4] 12.6% | [5] 24.7% | [6] 7.7%

O=C(c1ccccc1)C(O)(c1ccccc1)C1CCCC/C1=N\N(c1ccccc1)c1ccccc1 (stereo unspecified)
inactive: [1] 37% | [2] 31.4% | [3] 29.9% | [4] 32.7% | [5] -20.4% | [6] 37.3%

C=C(CN(C)C)C(=O)c1ccc(OC)cc1
inactive: [1] 7.75% | [2] 19% | [3] -3.75% | [4] 17.5% | [5] 2% | [6] 27.2%

O=C(O)Cc1ccc(OCCCCCOc2ccc(CC(=O)O)cc2)cc1
inactive: [1] 6.05% | [2] 0.25% | [3] 20.6% | [4] -49.9% | [5] -12% | [6] 4.35%

COC(=O)C1(CC(=O)c2ccccc2)NC(=S)NC(=O)C1C#N (stereo unspecified)
inactive: [1] 1.85% | [2] -13.9% | [3] -24.4% | [4] -15.8% | [5] -33.5% | [6] -3.35%

Cn1ncc2c(NN)nc(Cl)nc21
inactive: [1] 8.6% | [2] -18.7% | [3] -4.55% | [4] -18.4% | [5] -14.8% | [6] 7%

CCCCc1cc(/C=N\NC(N)=O)c2ccccc2n1
inactive: [1] -0.6% | [2] -14.2% | [3] -1.1% | [4] 1.45% | [5] -5.35% | [6] 18.8%

O=C(NC1CCCCC1)c1cccnc1
inactive: [1] -11.4% | [2] -2.2% | [3] -17.1% | [4] -10.9% | [5] -14.5% | [6] -13.5%

CCCCC(CC)COC(=O)COc1ccc(C(C)c2ccc(OCC(=O)OCC(CC)CCCC)cc2)cc1 (stereo unspecified)
inactive: [1] -6.6% | [2] 10.5% | [3] 7.9% | [4] -3.55% | [5] 3.2% | [6] -38.2%

CCCCN(C=O)c1ccccc1
inactive: [1] 3.15% | [2] 9.65% | [3] 2.95% | [4] 7.15% | [5] -8.45% | [6] 27.9%

CCCCCCCCCCCSc1ccc2ccccc2c1
inactive: [1] 5.75% | [2] 14.7% | [3] 6.75% | [4] -20.5% | [5] -18.6% | [6] 5.3%

CCC(=O)c1ccc2ccccc2c1
inactive: [1] 5.1% | [2] 3.75% | [3] -0.65% | [4] -10.1% | [5] -2.1% | [6] -0.55%

Nc1nc2c(c(-c3ccc(F)cc3)n1)COC/C2=C\c1ccc(F)cc1
inactive: [1] 31.5% | [2] 24% | [3] 15.2% | [4] 22.1% | [5] 40.8% | [6] 19.6%

CC1(C)OC2(CC1C1(C)C=CC(=O)O1)CC1C(O)(CCC34CC13C(=O)OC4c1ccoc1)O2 (stereo unspecified)
inactive: [1] 3.95% | [2] -17.3% | [3] 3.15% | [4] 6.2% | [5] -3.1% | [6] 10.2%

Nc1ccnn2c(-c3ccccc3)nnc12
inactive: [1] -0.55% | [2] 1.85% | [3] -5.7% | [4] 4.25% | [5] 12.4% | [6] 2.35%

O=C(/C=C/c1ccc2c(c1)OCO2)c1cccc2ccccc12
inactive: [1] -4.4% | [2] -14.6% | [3] -17.4% | [4] 4.05% | [5] -3% | [6] 5%

Clc1ccccc1Nc1c2ccccc2nc2ccccc12
active: [1] 94.5% | [2] 98.1% | [3] 85.1% | [4] 96.3% | [5] 88.7% | [6] 97.7%

Cc1ccc(S(=O)(=O)CN2C(=O)C(c3ccccc3)(c3ccccc3)C23OC(c2ccc(Cl)cc2)=CC3=O)cc1 (stereo unspecified)
inactive: [1] -2.35% | [2] -7.7% | [3] -5.7% | [4] -20.1% | [5] -35.7% | [6] -21.9%

S=c1nc(-c2ccnc(-c3nc(=S)[nH][nH]3)c2)[nH][nH]1
inactive: [1] -18.4% | [2] -18.4% | [3] -18.8% | [4] 43.7% | [5] -9.75% | [6] -43.7%

CC1=NNC(=O)C1CCS (stereo unspecified)
inactive: [1] -3.55% | [2] 4.35% | [3] -1.45% | [4] -3.1% | [5] -8% | [6] -7.4%

OC1CCCN(CCNN2CCCC2)C1 (stereo unspecified)
inactive: [1] 17.9% | [2] 9.65% | [3] 15.4% | [4] 31.1% | [5] 2.35% | [6] 15.3%

COC(=O)Nn1cc(C(C(C)=O)C(C)=O)c(C(C)=O)c1C
inactive: [1] -6.9% | [2] -0.15% | [3] 7.9% | [4] -35.6% | [5] -0.05% | [6] 17.9%

O=C(OCC(O)C(O)C(O)C(SCc1ccccc1)SCc1ccccc1)c1ccc([N+](=O)[O-])cc1 (stereo unspecified)
inactive: [1] 23.6% | [2] 3.1% | [3] 31.6% | [4] 20.4% | [5] -1% | [6] 5.85%

Cc1cc(Cl)ccc1OCCCC(=O)NC(Cc1c[nH]c2ccccc12)C(=O)O (stereo unspecified)
inactive: [1] 3.35% | [2] 2.9% | [3] 17.7% | [4] 22.4% | [5] -2.4% | [6] 9.35%

N=c1nc(N)ss1
inactive: [1] 15.8% | [2] 5.85% | [3] 16.4% | [4] -31.6% | [5] 21.7% | [6] 44%

CC(Sc1ccc([N+](=O)[O-])cn1)C(=O)O (stereo unspecified)
inactive: [1] 2.55% | [2] 12.9% | [3] 13.5% | [4] -37% | [5] -25.9% | [6] 30.9%

CCOC(=O)c1cc2ccccc2nc1N
inactive: [1] 0% | [2] 3.45% | [3] -7.15% | [4] -21.5% | [5] -17.1% | [6] 1.1%

O=S(=O)(NC/C=C/c1ccccc1)c1ccccc1
inactive: [1] -6.95% | [2] 16.7% | [3] -0.45% | [4] 26.9% | [5] 4.65% | [6] -39.9%

CC(C)(c1cccs1)c1cscc1C(=O)O
inactive: [1] -0.85% | [2] -6.8% | [3] -13.3% | [4] -28.8% | [5] -9.35% | [6] 16.7%

CC(=O)O[C@H]1CSC[C@@H](OC(C)=O)C1[N+](=O)[O-] (stereo partly specified)
inactive: [1] 37.5% | [2] 25.4% | [3] 17.7% | [4] 43.2% | [5] 18.8% | [6] 47.1%

O=C(Nc1cc(Cl)c(I)c(Cl)c1)C(F)(F)F
active: [1] 96.6% | [2] 97.4% | [3] 96.8% | [4] 97% | [5] 79.8% | [6] 97.5%

O=C(CC(C(=O)c1cccs1)c1cccs1)c1ccccc1Cl (stereo unspecified)
inactive: [1] -10% | [2] -27.6% | [3] -12.6% | [4] -11.3% | [5] -3.8% | [6] -8.15%

COc1ccc(C2OCC3(O)C(c4ccc(OC)c(OC)c4)OCC23)cc1OC (stereo unspecified)
inactive: [1] -0.85% | [2] -3.15% | [3] -1.35% | [4] 19.4% | [5] -9.8% | [6] 6.85%

NC(=S)SC1=NNC2(C(=O)N1)c1ccccc1-c1ccccc12
inactive: [1] -11.6% | [2] -33.6% | [3] 14.2% | [4] -6.7% | [5] 5.7% | [6] 14.6%

COC(=O)C(CC(=O)C=[N+]=[N-])NC(=O)C(Cl)Cl (stereo unspecified)
inactive: [1] -2.4% | [2] -8.9% | [3] -4.7% | [4] -15.9% | [5] 9.3% | [6] -8.95%

CCc1ccccc1NC(=O)CCl
inactive: [1] 9.15% | [2] 0.3% | [3] -0.35% | [4] 17.6% | [5] -3.1% | [6] 2.75%

CCC[C@@H]1C[C@@H](OC(=S)SC)C[C@H]2CCC(=O)N12
inactive: [1] -3.1% | [2] -9.6% | [3] -7.85% | [4] -4.9% | [5] 44.9% | [6] -16.6%
